Assay results from PubChem BioAssay AID686978 (National Center for Advancing Translational Sciences (NCATS), 2013).
Screen size: about 420,000 compounds; about 64,000 (15%) were called active. Another 27% or so got no clear call; they are omitted. These entries were drawn from the full list. Values without a mark were called inactive. Calls follow the shape of the dose curve; as a rule, active = well fitted inhibition curve with a large enough effect; inconclusive = small, poorly fitted or top-dose-only effect; inactive = flat fitted curve, though single readings scatter.

assay: qHTS for Inhibitors of human tyrosyl-DNA phosphodiesterase 1 (TDP1): qHTS in cells in absence of CPT; details: DT40 Tdp1-/- hTDP1 cells, no CPT, ATP luminescence, 48 h; activity change, negative = growth inhibition: at 46.2 µM (top of the series); also: nearly all actives have a fitted effect of over 55% in size
Summary of the method: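 No-CPT arm: Tdp1-/-;hTDP1 DT40 cells (400/well) plus compounds, incubated ≥48 hr at 37 °C. Readout CellTiter-Glo luminescence.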
% is scaled to controls: 0 for no effect and ±100 for the full control effect; potency is read from the fitted curve at half-maximal effect.

First: COc1ccc(C(=O)COC(=O)CNC(=O)c2cccs2)cc1Br
Second: CC(=O)CCC(=O)c1ccc2ccccc2c1
The “activity change, negative = growth inhibition” value of the first is higher: 2.17% for the first, -2.51% for the second.

Compared with `Cc1ccc(S(=O)(=O)n2cnc3ccccc32)c(C)c1`, `Cc1ccc(C)c(S(=O)(=O)n2cnc3ccccc32)c1` is higher in “activity change, negative = growth inhibition” value: -22.7% for the first, 5.49% for the second.

Compared with `COc1ccc(C)cc1NC(=S)N1CCOCC1`, `CC(=O)Nc1ccc(S(=O)(=O)Oc2ccc(Br)cc2C(=S)N2CCOCC2)cc1` is lower in “activity change, negative = growth inhibition” value: 5.24% for the first, -11.6% for the second.

First: C=CCOc1c(Br)cc(/C=N\n2nnnc2N)cc1OC
Second: COc1ccccc1CN(C)c1nnnn1-c1ccccc1
The “activity change, negative = growth inhibition” value of the first is lower: -11.6% for the first, -3.34% for the second.

First: C[C@H]1CN([C@@H](C)CO)C(=O)c2cc(-c3cccc(F)c3)cnc2O[C@@H]1CN(C)S(C)(=O)=O
Second: CC1CN(Cc2nc3c(c(=O)n(C)c(=O)n3C)n2Cc2cccc(Cl)c2)CC(C)O1 (stereo not given)
The “activity change, negative = growth inhibition” value of the first is higher: -5.26% for the first, -12.8% for the second.

First: Cn1c(=O)c2c(nc(Oc3ccc(C#N)cc3)n2Cc2ccc(Cl)cc2Cl)n(C)c1=O
Second: COc1ccc(CCNC(=O)Cn2c(=O)n(-c3ccccc3)c(=O)c3c(C)c(C)sc32)cc1OC
The “activity change, negative = growth inhibition” value of the first is higher: 1.97% for the first, -19.5% for the second.

Compared with `CN1CCc2nc(SC(C(=O)O)c3ccccc3)c(C#N)c(-c3cccs3)c2C1` (stereo not given), `Cn1c2ccccc2c(=O)c2c(O)cccc21` is lower in “activity change, negative = growth inhibition” value: -9.2% for the first, -24.6% for the second.

Compared with `C=CCn1c(SCC(N)=O)nnc1-c1cc2c(s1)CCC(CC)C2` (stereo not given), `CCOC(=O)CSc1nnc(-c2ccco2)n1C` is higher in “activity change, negative = growth inhibition” value: -16.5% for the first, 2.37% for the second.

Going from `O=C1C=C(c2ccccc2)CCC1` to `CC1Cc2ccccc2N1C1=CC(=O)CC(C)(C)C1` (stereo not given), the “activity change, negative = growth inhibition” value rises from -7.87% to 3.77%.

`CC(=O)c1ccc2c(ccc3ccccc32)c1` and `CC(CCc1ccccc1)NC(=O)c1ccc(Br)o1` (stereo not given) are the same in “activity change, negative = growth inhibition” value: -26.8% for the first, -26.8% for the second.

First: CCc1ccc(C(=O)N2CCN(S(=O)(=O)c3sc(C(=O)O)c(C)c3C(=O)O)CC2)cc1
Second: CC[C@]12c3[nH]c4ccc(OC)cc4c3CCN1C(=O)C(CC(=O)NCc1ccco1)C[C@@H]2C(=O)N1CCN(C(=O)C2CC2)CC1 (stereo not given in full)
The “activity change, negative = growth inhibition” value of the first is higher: 28% for the first, -14.6% for the second.

First: O=S(=O)(Oc1ccccc1C(=S)N1CCOCC1)c1ccc(Cl)cc1
Second: CC(C)N(C(=O)Cn1c(SCC(=O)N2CCN(c3ccccc3)CC2)nc2ccccc21)C(C)C
The “activity change, negative = growth inhibition” value of the first is lower: -24.6% for the first, -8.4% for the second.

First: CCN(CC)P(=O)(C(NC(=O)OC)C(F)(F)C(F)(F)C(F)(F)C(F)F)N(CC)CC (stereo not given)
Second: O=C(NC1CCCC1)C1c2ccccc2OCC(=O)N1CC(F)(F)F (stereo not given)
The “activity change, negative = growth inhibition” value of the first is higher: -6.34% for the first, -22.1% for the second.

Going from `Cc1cc(C)nc(SCc2nnc(SCC(=O)Nc3ncc(C)s3)n2Cc2ccco2)n1` to `Cc1nnc(SCC(=O)Nc2ccc(S(=O)(=O)Nc3ccc(Cl)nn3)cc2)s1`, the “activity change, negative = growth inhibition” value rises from -21.5% to 5.6%.

First: Cc1ccc(C)c(NC(=O)C2CC(=O)N(C(C)C)C2)c1 (stereo not given)
Second: COc1cn(CC(=O)Nc2cccc(C)c2C)c(CN2CCCCC2)cc1=O
The “activity change, negative = growth inhibition” value of the first is lower: -3.74% for the first, -0.619% for the second.

First: CCCC(C)n1[nH]c(=O)c2c(C)cc(C)nc21 (stereo not given)
Second: CCOC(=O)C1=C(C)N=c2s/c(=C\C(=O)OC)c(=O)n2C1c1ccc(OC)cc1 (stereo not given)
The “activity change, negative = growth inhibition” value of the first is lower: -19.9% for the first, -18.9% for the second.

First: O=C(CNC(=O)c1ccc(Br)o1)Nc1ccccc1
Second: NS(=O)(=O)c1ccc(NC(=O)COC(=O)c2ccco2)cc1
The “activity change, negative = growth inhibition” value of the first is higher: 22.8% for the first, 21.8% for the second.

Going from `O=C(COC(=O)c1ncc(Cl)c(Cl)c1Cl)NC1CCS(=O)(=O)C1` (stereo not given) to `O=C(COC(=O)c1cccnc1Cl)NC(=O)NC1CCCCC1`, the “activity change, negative = growth inhibition” value falls from 0.826% to -9.72%.

Going from `NC(N)=NCCCc1cn(CC(=O)N2CCNCC2)nn1` to `CC1(C(=O)O)CCCN(C(=O)/C=C/c2ccccc2)C1` (stereo not given), the “activity change, negative = growth inhibition” value falls from 8.18% to 4.02%.

Going from `N#Cc1ccc(C(=O)OCC(=O)NC(=O)NC2CCCCC2)cc1` to `CC(C)(C)NC(=O)NC(=O)COC(=O)C1c2ccccc2Oc2ccccc21`, the “activity change, negative = growth inhibition” value falls from 0.0108% to -11.4%.

Compared with `O=C(/C=C/Nc1ccccc1)c1cnc(-c2ccccc2)s1`, `O=C(Nc1ccc(OCCO)cc1)c1csc([C@H]2C[C@H](O)[C@@H](CO)O2)n1` is higher in “activity change, negative = growth inhibition” value: -12% for the first, -6.08% for the second.

First: Nc1nnc(SCCN2C(=O)c3ccccc3S2(=O)=O)s1
Second: COc1cc(C(=O)N(Cc2ccc(C(C)C)cc2)C2CCS(=O)(=O)C2)cc(OC)c1OC (stereo not given)
The “activity change, negative = growth inhibition” value of the first is lower: -19.8% for the first, -18.9% for the second.

Compared with `CN(C)CCCN(Cc1cc2cc3c(cc2[nH]c1=O)OCCO3)C(=O)NC1CCCCC1`, `CC[C@]12c3[nH]c4ccc(Cl)cc4c3CCN1C(=O)[C@@H](CC(=O)NCCCOC)C[C@@H]2C(=O)N1CCN(C(=O)C2CC2)CC1` is higher in “activity change, negative = growth inhibition” value: -27.3% for the first, -14.3% for the second.

Going from `Clc1cccc[n+]1CCCC[n+]1ccccc1Cl` to `Cc1ccc(N2C(=O)C3C4C=CC(CC4)C3C2=O)cc1Br` (stereo not given), the “activity change, negative = growth inhibition” value rises from -8.35% to -0.847%.

Compared with `CC1O[C@@H](Oc2c(-c3ccc(O)c(O)c3)oc3cc(O)cc(O)c3c2=O)C(O)C(O)C1O` (stereo not given in full), `Cc1ccc(-c2n[nH]c(=S)n2/N=C/c2cc3c(cc2[N+](=O)[O-])OCO3)cc1` is higher in “activity change, negative = growth inhibition” value: -21.7% for the first, -9.24% for the second.

Going from `O=C1CCC(C(=O)N2CCCCO2)CN1Cc1cccc(C(F)(F)F)c1` (stereo not given) to `CC[C@]12c3[nH]c4ccc(Cl)cc4c3CCN1C(=O)[C@@H](CC(=O)NCCN1CCOCC1)C[C@@H]2C(=O)N1CCN(C(=O)C2CC2)CC1`, the “activity change, negative = growth inhibition” value falls from -0.0376% to -1.26%.

First: CC(=O)N/N=C/c1cc2c(cc1[N+](=O)[O-])OCO2
Second: CC[C@]12c3[nH]c4ccc(OC)cc4c3CCN1C(=O)C(CC(=O)NCCN1CCOCC1)C[C@@H]2C(=O)N1CCN(C(=O)C2CC2)CC1 (stereo not given in full)
The “activity change, negative = growth inhibition” value of the first is lower: -10.1% for the first, -4.6% for the second.

For `COc1ccc(S(=O)(=O)n2cnc3ccccc32)c(C)c1`, the Potency was 10.3 µM (active).
In the case of `C=CCOc1nc2c(c(=O)n(C)c(=O)n2C)n1Cc1ccc(Cl)cc1Cl`, the Potency is reported as 14.6 µM (active).
In the case of `C=CC(=O)c1ccc2ccccc2c1`, the Potency is reported as 2.31 µM (active).
With `CCOc1cc(C(=S)N2CCOCC2)ccc1OS(=O)(=O)c1ccc(Br)cc1` the Potency was 20.6 µM (active).
In the case of `CCOC(=O)CSc1nc2c(sc(=S)n2CCc2ccccc2)c(=O)n1Cc1ccco1`, the Potency is reported as 16.4 µM (active).
For `CC(CNC(=O)c1ccc(Br)o1)NC(=O)c1ccc(Br)o1` (stereo not given), the Potency was 4.61 µM (active).
For `C=C1C(=O)C23C(O)C1CCC2[C@]12COC3(O)C(O)C1C(C)(C)CC[C@H]2O` (stereo not given in full), the Potency was 6.51 µM (active).
In the case of `Cc1nn(-c2ccccc2)c(C)c1C(=O)OCC(=O)NC(=O)NC1CCCCC1`, the Potency is reported as 29.1 µM (active).
In the case of `CC(C)Cn1c(N2CCN(C(=O)/C=C/c3ccccc3)CC2)nc2ccccc21`, the Potency is reported as 9.2 µM (active).
For `COc1ccc(OC)c(C2C3=C(N=c4s/c(=C\c5cccc(O)c5)c(=O)n42)c2ccccc2CC3)c1` (stereo not given), the Potency was 25.9 µM (active).
In the case of `CCCCCCCCn1c2c(c(=N)c3c1CCC3)CCCC2`, the Potency is reported as 1.03 µM (active).
For `Brc1cccc[n+]1Cc1cccc(C[n+]2ccccc2Br)c1`, the Potency was 20 µM (active).
For `CCCc1nc2c(c(=O)c3ccccc3n2C)c(=O)n1C1CCCCCC1`, the Potency was 16.4 µM (active).
For `Cc1ccc(S(=O)(=O)N/N=C\c2cc3c(cc2[N+](=O)[O-])OCO3)cc1`, the Potency was 18.4 µM (active).
For `COc1ccc(CNC(=O)C[C@H]2C[C@H](C(=O)N3CCOCC3)[C@@]3(CCC4CCCC4)c4[nH]c5ccc(Cl)cc5c4CCN3C2=O)cc1OC`, the Potency was 18.4 µM (active).
In the case of `O=C(C[C@H]1C[C@H](C(=O)N2CCOCC2)[C@@]2(CCC3CCCC3)c3[nH]c4ccc(Cl)cc4c3CCN2C1=O)NCc1ccco1`, the Potency is reported as 23.1 µM (active).
